The list is not random: actives were taken first. Their share in the collection is about 3.6%.
HepG2 tox = counter-screen for TGF-b inhibitors: cytotoxicity in HepG2 cells. HepG2 CAGA-GFP viability, ATP luminescence, 18 h. Potency, µM (series often up to 46.1 µM), for inactives: top-dose activity change, negative = cytotoxicity, usual class: cytotoxic. actives 0.76% (n = 410,000). AID 588856
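CellTiter-Glo luminescence gave cytotoxicity after 18 hours at 37 degrees C. The cells were HepG2 CAGA-GFP in 1% FBS DMEM, stimulated with 500 pg/mL TGF-beta after compound addition. %Activity was normalised to no-cell wells (complete cell-killing) and DMSO (no toxicity), and curves were fitted and classified.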
Nrf2 ARE act = activates Nrf2 signaling; AREc32 ARE-luciferase reporter (MCF7-derived line), luminescence, 24 h; Potency, µM (titrated, usually from 46.1 µM), inactives show top-dose activation, most hits filed as activators; actives 0.31% (n = 410,000); note: % of control where 0% means no effect; nearly all actives have a fitted effect of over 65% in size
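AREc32 cells carrying an ARE-driven firefly luciferase, 1000 cells/well in OPTI-MEM with 5% FBS, dosed after overnight attachment and incubated 24 hr at 37 deg C. Steady-Glo luminescence read after 30 min at RT.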
A549 tox-1 = counter-screen for Nrf2 inhibitors: cytotoxicity in A549 cells; actives 0.16% (n = 390,000); Potency, µM (top dose mostly 46 µM), for inactives: at the top dose activity change, negative = cytotoxicity, usual class: inhibitors; AID 504648; A549 ARE-Fluc cells, CellTiter-Fluor viability, 18-24 h; note: % is set by controls: 0 for no effect and ±100 for the full control effect
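A549 ARE-Fluc cells in 5% FBS OPTI-MEM, 5000 cells/well, rested 2 h then exposed to compounds in concentration-response for 18-24 h at 37 °C. Viability by CellTiter-Fluor fluorescence (Ex 405/Em 525) after 30 min; luciferase luminescence (BugLite, 15 min, RT) read afterwards.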
Nrf2 block = blocks Nrf2 signaling. A549 ARE-Fluc reporter, luciferase luminescence, 18-24 h. Potency, µM (top dose mostly 46 µM), for the others: at the highest dose activity change, negative = inhibition, actives largely listed as inhibitors. actives 2.1% (n = 360,000); note: % is set by controls: 0 for no effect and ±100 for the full control effect; nearly all actives have a fitted effect of over 60% in size
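Cells were seeded and rested 2 h, then exposed to compounds for 18-24 h. CellTiter-Fluor was read first as a viability measure. BugLite was added 15 min before the final luminescent read of ARE-luciferase activity in A549 cells.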
TGFb SMAD3 inh = blocks TGF-b signaling. HepG2 CAGA-GFP TGF-b/SMAD3 reporter, GFP fluorescence, 18 h; TGF-beta stimulated, 500 pg/mL final. Potency, µM (titrated, usually from 46.1 µM), for inactives: at the top dose activity, negative = inhibition, hits mostly inhibitors. actives 1.2% (n = 410,000); note: % is set by controls: 0 for no effect and ±100 for the full control effect; nearly all actives have a fitted effect of over 65% in size
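Smad-responsive CAGA-GFP expression was quantified in HEPG2 cells exposed to compounds and 500 pg/mL final TGF-beta for 18 h at 37 degrees C; unstimulated wells defined full inhibition.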
FLuc counter 3 = counter-screen for Nrf2 inhibitors: firefly luciferase enzyme inhibition | AID 720522 | purified firefly luciferase, luminescence inhibition | actives 4% (n = 1,400) | shares compounds with Nrf2 block | Potency, µM (titrated, usually from 57.5 µM), for the others: top-dose activity change, negative = inhibition, actives largely listed as inhibitors; note: % is set by controls: 0 for no effect and ±100 for the full control effect; nearly all actives have a fitted effect of over 65% in size
Target sequence (P08659 whole entry, looked up): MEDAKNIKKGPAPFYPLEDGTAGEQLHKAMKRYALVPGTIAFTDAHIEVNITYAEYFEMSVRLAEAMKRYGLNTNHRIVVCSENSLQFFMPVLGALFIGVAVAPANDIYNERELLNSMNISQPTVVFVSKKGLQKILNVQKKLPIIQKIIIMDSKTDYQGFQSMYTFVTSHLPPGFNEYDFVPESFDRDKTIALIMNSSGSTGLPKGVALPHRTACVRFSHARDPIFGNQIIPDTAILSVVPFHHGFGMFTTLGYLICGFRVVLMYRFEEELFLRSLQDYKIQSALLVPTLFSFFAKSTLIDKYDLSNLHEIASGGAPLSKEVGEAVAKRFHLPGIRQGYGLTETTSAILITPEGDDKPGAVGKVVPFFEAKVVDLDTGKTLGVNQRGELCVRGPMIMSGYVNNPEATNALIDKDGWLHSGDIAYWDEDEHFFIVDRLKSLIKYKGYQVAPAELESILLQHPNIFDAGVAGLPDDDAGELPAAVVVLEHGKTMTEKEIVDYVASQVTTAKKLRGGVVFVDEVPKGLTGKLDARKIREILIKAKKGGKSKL
A549 tox-2 = A549 cytotoxicity, Nrf2 inhibitor counterscreen | Potency, µM (top dose mostly 46.1 µM), for inactives: top-dose activity change, negative = cytotoxicity, most hits filed as inhibitors | A549 ARE-Fluc cells, cytotoxicity counterscreen | AID 720523 | actives 2% (n = 1,400) | shares compounds with Nrf2 block;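 note: cells exposed to compounds for 18 to 24 hours; % is set by controls: 0 for no effect and ±100 for the full control effect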
ARE-Fluc inh = confirmation of Nrf2 inhibitors in A549 ARE reporter cells. shares compounds with Nrf2 block. A549 ARE-firefly luciferase reporter, luminescence. Potency, µM (doses to about 46.1 µM), inactives show top-dose activity change, negative = inhibition, usual class: inhibitors. actives 74% (n = 1,400); note: % is set by controls: 0 for no effect and ±100 for the full control effect; nearly all actives have a fitted effect of over 65% in size
Active calls of the source: *; ? = inconclusive; . = not tested or not shown; ! = not active in a repeat; [ ] = remark or other dose. Calls come from the whole dose curve; as a rule, active = well fitted curve in the direction sought with a large enough effect; inconclusive = small, poorly fitted or top-dose-only effect, or another doubt; inactive = no such curve, though single readings can be large; an effect the other way counts as inactive or inconclusive. Potency is the fitted concentration of half-maximal effect.

SMILES	HepG2 tox	Nrf2 ARE act	A549 tox-1	Nrf2 block	TGFb SMAD3 inh	FLuc counter 3	A549 tox-2	ARE-Fluc inh
Cn1c(N)c(C(=O)COC(=O)c2cc(C3CC3)nc3ccccc23)c(=O)n(C)c1=O	-10.7%	-0.1%	1.1%	-11.1%	0.3%	.	.	.
COc1ccc(N2CCN(C(=S)Nc3ccc(C)cc3)CC2)cc1	-0.4%	-0.3%	-18.4%	0.0%	-15.3%	.	.	.
CSc1cccc(NS(=O)(=O)c2ccc(C(C)=O)cc2)c1	-2.7%	0.0%	0.5%	4.61µM*	-17.6%	5.0%	-0.3%	.
COc1ccc(-n2nc([N+](=O)[O-])c(=NCCc3ccc(C)cc3)n2O)cc1	-19.4%	0.1%	-7.7%	?	-29.8%	.	.	.
OC(c1ccccc1)(C1CCCCC1)C(CN1CCOCC1)c1ccccc1 (centres undefined)	-3.7%	5.5%	10.8%	-13.2%	?	.	.	.
COc1cccc(CNC(=O)CCn2c(=O)c3cccn3c3cccnc32)c1	-2.9%	?	1.2%	1.16µM*!	1.0%	-1.6%	-3.3%	6.8%
CC(C)NC(=O)N(C)C[C@@H]1Oc2c(NS(=O)(=O)c3ccccc3)cccc2C(=O)N([C@@H](C)CO)C[C@@H]1C	-0.6%	-0.1%	1.2%	8.8%	5.3%	.	.	.
Nc1cc[n+](CC(=O)c2ccc3c(c2)OCCO3)cc1	-16.9%	-0.9%	?	2.06µM*	-28.1%	-3.7%	?	5.8µM*
CC(C)(C)OC(=O)CNC(=O)c1[nH]cnc1C(=O)NCCCCCN	-17.0%	-0.3%	1.2%	-5.1%	-9.2%	.	.	.
CCOc1ccc(C(=O)Nc2ccc3nc(SCC(=O)N(C)c4ccccc4)sc3c2)cc1	-6.2%	-0.3%	-8.9%	5.8µM*	-31.3%	?	-11.5%	8.2µM*
CN(C)S(=O)(=O)N1CCN(c2ccccc2)CC1	-2.6%	-0.1%	0.0%[1.84 µM]	-1.7%	-0.4%	.	.	.
Cc1csc(C)[n+]1CCC1CCCCC1	-4.5%	.	.	.	-18.1%	3.6%	-7.9%	14.6µM*
C=CC(=O)Nc1cccc(Oc2ccnc3[nH]ccc23)c1	1.8%	9.0%	?	-10.6%	?	.	.	.
Brc1ccc(C[n+]2ccccc2)cc1	-14.9%	0.2%	-6.5%	2.59µM*	?	-0.5%	-6.7%	4.11µM*
CC1=C(C(=O)N(C(C)C)C(C)C)CC(CC(=O)NCc2cccs2)C(=O)N1Cc1ccc(F)cc1 (centres undefined)	-2.9%	-0.2%	.	.	?	.	.	.
COc1cc(/C=C(/C#N)c2ccc(C)cc2)ccc1Oc1ccc([N+](=O)[O-])cn1	-22.8%	0.3%	-1.9%	2.91µM*	?	-11.6%	3.4%	?
Cc1cccc(N(C(=O)CNC(=O)c2ccco2)C(C(=O)NC2CCCCC2)c2cccnc2)c1 (centres undefined)	-20.0%	2.8%	2.9%	-2.2%	-29.9%	.	.	.
Cc1ccccc1NC1=C(Cl)C(=O)OC1OC(=O)c1ccccc1C (centres undefined)	-4.6%	?	?	1.64µM*	35.1%	-3.7%	-2.1%	?
C=CCC[C@@H](Cc1ccc(F)cc1)C(=O)OC[C@H](Cc1c[nH]c2ccccc12)NC(=O)[C@@H](CC=C)CC(=O)N[C@@H](CO)Cc1ccccc1	-48.8%	4.4%	-10.0%	-14.1%	?	.	.	.
CN1CCCC1CCNc1ccc2c(=O)c3ccccc3oc2c1 (centres undefined)	-13.6%	?	13.2%	21.2%	-10.8%	.	.	.
Cc1cc(OCCNCCO)cc(C)c1Cl	-26.3%	-0.1%	3.4%	-20.0%	15.8%	.	.	.
O=c1[nH]c(=O)n(C2OC(CO)C(O)C2O)cc1F (centres undefined)	-38.0%	0.2%	?	?	?	2.3%	?	0.146µM*
Cc1ccc(S(=O)(=O)N2CCOCC2)cc1NC(=O)COc1cccc(-n2cnnn2)c1	-35.5%	2.7%	-4.1%	-7.5%	2.3%	.	.	.
Nc1c(S(=O)(=O)c2ccccc2)c2nc3ccccc3nc2n1/N=C/c1ccco1	-4.0%	0.2%	-19.5%	5.8µM*	-1.2%	?	-24.9%	2.06µM*
Cc1ccccc1SCC(=O)N1CCN(c2ccc(C(F)(F)F)cn2)CC1	3.5%	1.5%	-1.2%	3.66µM*	-17.1%	-0.6%	-4.4%	?
SMILES	HepG2 tox	Nrf2 ARE act	A549 tox-1	Nrf2 block	TGFb SMAD3 inh	FLuc counter 3	A549 tox-2	ARE-Fluc inh
O=C(Nc1nc(-c2ccc(S(=O)(=O)N3CCOCC3)cc2)cs1)c1ccccc1	-29.7%	5.1%	-16.7%	4.61µM*	-19.4%	?	2.5%	.
NC(Cc1ccc(C(F)(F)F)cc1)c1csc(Nc2ncccn2)n1 (centres undefined)	-30.5%	0.1%[9.22 µM]	.	.	20.7%	.	.	.
O=C(CN1C(=O)c2cccnc2Oc2ccc(Cl)cc21)NC1CCCCCC1	-15.7%	0.3%	-2.8%	-23.9%	-0.1%	.	.	.
CC(NNC(=S)N1CCN(c2ccccn2)CC1)c1nccc2ccccc12 (centres undefined)	-12.1%	3.3%	?	5.8µM*	?	-13.1%	?	?
COc1cc2cc(C[C@H](C)O)oc(=O)c2cc1OC	2.0%	0.1%	-1.0%	-11.9%	11.6%	.	.	.
COc1cc(C(=S)N2CCCC2)ccc1O	-4.6%	-0.8%	-8.5%[1.84 µM]	1.7%	-25.0%	.	.	.
Cc1ccc(F)cc1NC(=O)N1CCN(c2ccnc3cc(Cl)ccc23)CC1	-6.9%	-0.9%	-16.9%	9.2µM*	?	-1.4%	-3.0%	9.2µM*
CCN(CC)CCN(C(=O)/C=C/c1cccs1)c1nc2ccc(OC)cc2s1	7.1%	0.0%	-12.2%	?	-10.5%	.	.	.
O=C(COC(=O)c1ccc[nH]c1=O)Nc1ccc(N2CCCCC2)cc1	-5.6%	-3.1%	-0.6%	2.31µM*	0.2%	10.7µM*	-1.2%	4.11µM*
COc1ccc(C2C3=C(CC(C)(C)CC3=O)Oc3ncn(Cc4ccco4)c(=N)c32)cc1 (centres undefined)	-31.7%	9.0%	?	9.2µM*	-10.7%	2.5%	-9.3%	8.8%
CCCN(CC(=O)Nc1ccccc1Br)CC(=O)Nc1ccc(F)c(F)c1F	10.0%	-0.6%	-0.7%	-8.4%	?	.	.	.
CCN(CC)C(=O)c1oc2ccc(S(=O)(=O)N3CC(C)CC(C)C3)cc2c1C (centres undefined)	-20.2%	0.1%	0.0%	8.2µM*	?	-0.4%	-6.1%	8.2µM*

Assay outcomes from PubChem BioAssay.
